In the experiment the target is T1, Methionyl-tRNA synthetase, putative (Leishmania donovani (strain BPK282A1)) (UniProt E9BF75).
T1 sequence (whole entry): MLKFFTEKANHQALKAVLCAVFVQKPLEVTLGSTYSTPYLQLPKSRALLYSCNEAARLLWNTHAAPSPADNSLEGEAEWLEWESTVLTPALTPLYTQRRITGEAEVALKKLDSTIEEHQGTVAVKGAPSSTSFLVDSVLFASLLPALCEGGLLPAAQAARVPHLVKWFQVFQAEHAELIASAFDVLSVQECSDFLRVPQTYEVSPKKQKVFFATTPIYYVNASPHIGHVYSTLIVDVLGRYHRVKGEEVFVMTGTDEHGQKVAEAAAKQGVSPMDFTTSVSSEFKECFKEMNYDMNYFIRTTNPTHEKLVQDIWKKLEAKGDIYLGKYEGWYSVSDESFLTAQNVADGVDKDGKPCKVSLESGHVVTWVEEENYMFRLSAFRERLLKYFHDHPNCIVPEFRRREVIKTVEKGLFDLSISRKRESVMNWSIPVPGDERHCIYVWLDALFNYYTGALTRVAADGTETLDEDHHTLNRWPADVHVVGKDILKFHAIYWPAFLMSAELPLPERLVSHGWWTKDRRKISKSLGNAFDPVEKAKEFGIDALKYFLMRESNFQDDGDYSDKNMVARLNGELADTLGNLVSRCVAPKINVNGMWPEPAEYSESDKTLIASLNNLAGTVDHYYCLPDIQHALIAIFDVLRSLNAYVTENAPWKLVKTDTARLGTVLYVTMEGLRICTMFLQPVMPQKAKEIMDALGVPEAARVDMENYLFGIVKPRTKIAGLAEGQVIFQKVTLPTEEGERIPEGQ
Kind of experiment: Leishmania donovani Methionine tRNA synthetase (LdMetRS):v7. Dose response assay. It counts as functional. Details: conc 80 nM, time 150 minutes.

The values below come from ChEMBL document CHEMBL3988442, “University of Dundee, Small-Polar-MMV Screening Library” (2021).

`CN(c1ncnc2ccccc12)C1CCCN(c2cccnn2)C1` (stereo not given): the PXC50 by setting is: (BOTTOM 0.59496429, HILLSLOPE 1.142527095, MAX_EFFECT 61.72248804, TOP 100.0) 4.15; (BOTTOM 4.775047561, HILLSLOPE 1.968197794, MAX_EFFECT 73.89635317, TOP 73.89635317) 4.48; (BOTTOM 7.086189247, HILLSLOPE 1.125976509, MAX_EFFECT 60.07005254, TOP 100.0) 4.1; (BOTTOM 8.519162934, HILLSLOPE 1.512392504, MAX_EFFECT 75.36231884, TOP 100.0) 4.28; (BOTTOM -1.496045735, HILLSLOPE 1.12468747, MAX_EFFECT 69.3877551, TOP 100.0) 4.34.

As for `Cc1cc(C)n(-c2nc(NCCCO)c3c4c(sc3n2)CCCC4)n1`, the PXC50 came to 4.43 (BOTTOM 0.694327114, HILLSLOPE 1.749821258, MAX_EFFECT 87.74703557, TOP 100.0); 4.59 (BOTTOM 1.783825543, HILLSLOPE 1.533717892, MAX_EFFECT 94.44444444, TOP 106.8963367); 4.27 (BOTTOM 1.928318756, HILLSLOPE 2.074005498, MAX_EFFECT 78.73015873, TOP 100.0); 4.61 (BOTTOM 4.876612539, HILLSLOPE 1.662902224, MAX_EFFECT 88.59060403, TOP 97.50762335); 4.48 (BOTTOM 5.143035966, HILLSLOPE 1.849282201, MAX_EFFECT 96.18717504, TOP 100.0).

`c1ccc(C2CCCN(c3cncc(-n4cccn4)n3)CC2)cc1` (stereo not given): the PXC50 reads like this: (BOTTOM 2.059841181, HILLSLOPE 1.067052754, MAX_EFFECT 60.46065259, TOP 100.0) 4.15; (BOTTOM 3.016481369, HILLSLOPE 1.023719455, MAX_EFFECT 53.04659498, TOP 100.0) 4.01; (BOTTOM -1.1240017, HILLSLOPE 1.127395441, MAX_EFFECT 50.23923445, TOP 100.0) 4.01; (MAX_EFFECT 41.25412541) < 4; (MAX_EFFECT 41.30434783) < 4.
